Eight compounds from PubChem BioAssay (NCI) can be followed below.

Common to all, as to assay: NCI-60 one-dose screen, 48 h (100 = growth as untreated, 0 = no growth, -100 = all killed)
Common to all, as to conditions: 10 µM unless noted

Assay [1] deals with NCI-H23 lung.
Assay [2] has as its system NCI-H226 lung.
Assay [3] deals with NCI-H322M lung.
Assay [4] concerns HOP-62 NSCLC.
The subject of assay [5] is NCI-H460 lung.
In assay [6] the test system is HOP-92 NSCLC.
The test system of assay [7] is NCI-H522 lung.
Assay [8] relates to A549/ATCC NSCLC.
For assay [9], the system named is 786-0 renal.
Assay [10] relates to COLO 205 colon.
Assay [11] concerns DU-145 prostate.
For assay [12], the system named is K-562 leukemia.
In assay [13] the test system is MALME-3M melanoma.
Assay [14] relates to MDA-MB-231 breast.
The subject of assay [15] is RXF 393 renal.
Assay [16] concerns SF-268 CNS.
In assay [17] the test system is SF-295 CNS.
In assay [18] the test system is SF-539 CNS.
The subject of assay [19] is UACC-257 melanoma.
The test system of assay [20] is M14 melanoma.

The panel holds about 83,000 compounds, 20% with a hit somewhere; the sample as a whole holds those more often.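 Single-concentration screen, 48 h exposure, 96-well plates. Endpoint: percent growth. Below 10 = active.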 Values without a mark were called inactive. Calls of active or inactive are those of the source.

As for `Cc1ccc(C2C3CC4CCCCC4N3[C@@]3(C(=O)Nc4cc(Cl)ccc43)C2C(=O)c2nc3ccccc3[nH]2)cc1` (stereo not given in full), the growth in assay [1] is 57.8%; in assay [2], 62.7%; in [3] it was 63.3%; in assay [4] it was 66.5%; in assay [5] it was 15.9%; in [6], 44.1%. The growth in [7] is 54%; in assay [8] it was 31.1%; in [9], 35.2%; in assay [10], 30.6%; in assay [11], 64.3%; in assay [12], 26.2%. Further, the growth in [13] was 33.9%; in assay [14], 30.6%; in assay [15] it was 15.5%; in assay [16], 38.3%; in [17] it was 27.9%; in assay [18], 50.3%. The growth was 35.1% in assay [19] and 27.9% in [20].

As for `CC(C)C1C2=C(NCCN1C(=O)Cc1ccccc1)C(C)(C)N(Cc1ccccc1)C2=O` (stereo not given), the growth in assay [1] was 97.4%; in [2], 104%; in assay [3], 99.2%; in [4], 91.9%; in assay [5] it was 104%; in assay [6], 93.6%. In addition, the growth was 93.6% in assay [7]; 100% in assay [8]; 97.3% in assay [9]; 100% in [10]; 104% in assay [11]; 96.5% in assay [12]. The growth in assay [13] is 98.3%; in assay [14], 98.2%; in assay [15], 98.3%; in assay [16], 102%; in assay [17], 99.5%; in assay [18], 107%. Further, the figures for the growth in assay [19] and in [20] were 96.7% and 103%, respectively.

`C=C1C(=O)O[C@H]2[C@H]1CC/C(COC(=O)/C=C/c1c[nH]c3ccccc13)=C\CC[C@@]1(C)O[C@@H]21`: the growth in [1] is -53% (active); in assay [2], -71.4% (active); in assay [3], -48.2% (active); in assay [4], -73.5% (active); in [5] it was -70.8% (active); in [6] it was -91.4% (active). Further, the growth is -63.1% (active) in assay [7]; -78.7% (active) in [8]; -90.4% (active) in assay [9]; -68.8% (active) in [10]; -73.5% (active) in assay [11]; -3.41% (active) in [12]. The growth in assay [13] is -83.5% (active); in assay [14], -78.4% (active); in [15], -94.3% (active); in assay [16] it was -72.8% (active); in assay [17], 21.8%; in assay [18] it was -95.5% (active). The results for the growth in assay [19] and in assay [20] were -90.4% (active) and -76.9% (active), respectively.

Turning to `CCCCCOc1ccc(/C=N/Nc2cc(C)nc3ccc(Br)cc23)cc1`, the growth in assay [1] was 75.1%; in assay [2], 91.5%; in [3], 65.1%; in [4], 58.1%; in [5], -57.9% (active); in assay [6], 69.7%. Further, the growth is 1.99% (active) in assay [7]; 2.38% (active) in assay [8]; -90.9% (active) in assay [9]; -50.4% (active) in assay [10]; 0.579% (active) in assay [11]; -19.6% (active) in [12]. The growth in [13] was -35.9% (active); in [14] it was -51.4% (active); in assay [15], -82.9% (active); in assay [16], 87.2%; in assay [17], -84.8% (active); in [18], -83.7% (active). The growth in assay [19] is 102%; in assay [20], 15.5%.

Consider `C=C1C(=O)O[C@H]2[C@H]1CC/C(COC(=O)CCCCCC(=O)OC/C1=C/CC[C@@]3(C)O[C@H]3[C@H]3OC(=O)C(=C)[C@@H]3CC1)=C\CC[C@@]1(C)O[C@@H]21`, for which the growth in assay [1] was 9.16% (active); in assay [2] it was 52%; in assay [3], 86.3%; in assay [4], 85.6%; in [5] it was 76.4%; in assay [6] it was -1.51% (active). For the same compound, the growth in assay [7] is -72.5% (active); in assay [8] it was 80.6%; in assay [9], 7.09% (active); in assay [10] it was -38.4% (active); in assay [11] it was 22.4%; in assay [12], 6.4% (active). The growth in [13] was -11.1% (active); in assay [14], -28.2% (active); in assay [15], -77.3% (active); in [16] it was 43.6%; in assay [17] it was 84.7%; in assay [18], 3.99% (active). The growth in [19] is 48.2%; in [20] it was -0.138% (active).

As to `CC(=O)c1cc2c(N)c(C(=O)Nc3cncc4ccccc34)sc2nc1C`, the growth in [1] is 101%; in assay [2], 105%; in [3], 113%; in [4], 93.5%; in [5], 110%; in [6], 98.6%. For the same compound, the growth was 92.1% in assay [7]; 106% in assay [8]; 98.4% in [9]; 121% in assay [10]; 115% in assay [11]; 81.7% in [12]. The growth in assay [13] is 112%; in assay [14] it was 86.2%; in assay [15], 100%; in [16] it was 105%; in assay [17], 97.2%; in [18] it was 98.3%. The growth was 104% in [19] and 94% in assay [20].

As for `CCCCOc1ccc(/C=N/Nc2cc(C)nc3ccc(Cl)cc23)cc1`, the growth in assay [1] is 60%; in [2], 88.9%; in [3] it was 51.6%; in [4], 27.1%; in [5], -62.8% (active); in [6] it was 68.7%. The growth in [7] is -25.4% (active); in [8] it was 10.1%; in assay [9], -80.9% (active); in assay [10], -66.6% (active); in assay [11], 3.96% (active); in [12] it was -21.7% (active). Moreover, the growth is -77% (active) in assay [13]; -49.5% (active) in assay [14]; -84.2% (active) in [15]; 64.9% in [16]; -83.6% (active) in assay [17]; -80.5% (active) in assay [18]. For the same compound, the growth in assay [19] is 84.1%; in assay [20], -25.2% (active).

For the compound `Cc1[nH]c(C(=O)Nc2ccccc2OCc2cccc(C(=O)NCCN)c2)c(Cl)c1Cl`, the growth in assay [1] is 78%; in assay [2], 87.8%; in [3], 81.9%; in [4] it was 69.2%; in assay [5], 51.8%; in assay [6], 84.6%. Further, the growth in [7] is 80.9%; in assay [8] it was 63.8%; in assay [9], 33.9%; in [10], 68.7%; in assay [11], 100%; in [12], -47.5% (active). Further, the growth in assay [13] was 58.4%; in assay [14], 76.8%; in [15], 65.2%; in assay [16], 67.9%; in [17], 87.8%; in assay [18], 84.9%. For the same compound, the growth was 104% in assay [19] and 87.8% in [20].
